From PubChem BioAssay (Tox21)
Records with an inconclusive call do not appear. A number with no mark means an inactive call. The source made the active and inactive calls. Calls follow the shape of the dose curve; as a rule, active = well fitted activation curve with a large enough effect in the repeat runs; inconclusive = weak or mixed curves; inactive = flat fitted curve, though single readings scatter. Where a SMILES comes first, the peptide text is derived from it.

assay: A CellTox Green Cytotoxicity Assay to monitor cytotoxicity in HEK293 cells - 24 hour (AID 1224875); conditions: CellTox Green fluorescence; series mostly up to 76.8 µM; activity change: at the top concentration; also: nearly all actives have a fitted effect of over 45% in size
Source text: National Center for Advancing Translational Sciences [NCATS]
NIH Chemical Genomics Center [NCGC]
U.S. Environmental Protection Agency [EPA]
National Institutes of Environmental Health Sciences [NIEHS]
National Toxicology Program [NTP]
Cell-based models are critical for drug discovery. Determining the natural cytotoxic effects resulting from test compounds is an essential research activity. A CellTox Green Cytotoxicity Assay to monitor cytotoxicity in real time of continues cell culture during 40 hours of the compound treatment was used to screen Tox21 10K library compounds in Hek293 cells. CellTox Green Cytotoxicity Assay is a nonlytic, homogeneous, biofluorescent method to measure cytotoxicity in cell culture after experimental manipulation. The assay system uses a proprietary asymmetric cyanine dye that is excluded from viable cells but preferentially stains the dead cell's DNA. […] Viable cells produce no appreciable increases in fluorescence. Therefore, the fluorescence signal produced by the binding interaction with dead cell DNA is proportional to cytotoxicity.
The mixture of Hek293 cell suspension and reagents were dispensed at 600cells/6 ul/well in 1536-well tissue culture treated black solid bottom plates using a Multidrop dispenser. After the assay plates were incubated at a 37 C/5% CO2 incubator for 5 hours, 23 nL of compounds dissolved in DMSO, positive and negative controls was transferred to the assay plate by a pintool work station. The plates were incubated at 37 C for 40 hours. The fluorescence intensity were measured at 0h, 8h, 16h, 24h, 32h and 40h time points using ViewLux plate reader during compound treatment.
% is scaled to controls: 0 for no effect and ±100 for the full control effect; potency is read from the fitted curve at half-maximal effect.

Row | SMILES | activity change | Potency
1 | OC1(c2ccc(Cl)cc2)CCNCC1 | -8.15% [at 35.3 µM, active compounds read high] | 
2 | CC(=O)O[Si](C)(OC(C)=O)OC(C)=O | -8.04% | 
3 | C[Si]1(C)O[Si](C)(C)O[Si](C)(C)O[Si](C)(C)O[Si](C)(C)O1 | -20.5% | 
4 | CCCCCCCCCCOC(C)=O | 1.84% | 
5 | CSc1cnccn1 | -10% | 
6 | CC1CC(=O)CC(C)(C)C1 (stereo not given) | -2.59% | 
7 | CCCCCCCCCOC(=O)CCCCC(=O)OCCCCCCC |  | 24.5 µM (active)
8 | CN(C)C(C)(C)CO | -0.0479% | 
9 | Cn1nnc2c(C(N)=O)ncn2c1=O | -20.9% [at 35.3 µM, active compounds read high] | 
10 | CC(=O)CCc1ccc(OC(C)=O)cc1 | -12.5% | 
11 | CC/C(C)=N\O[Si](C)(O/N=C(\C)CC)O/N=C(\C)CC | -0.596% | 
12 | O=C(O)CSCC(=O)NC1CCSC1=O (stereo not given) | 2.45% [at 35.3 µM, active compounds read high] | 
13 | N#CCC(=O)NN | -2.69% [at 35.3 µM, active compounds read high] | 
14 | CC(C)Nc1ccccc1 | -1.1% | 
15 | O=C1NC(c2ccccc2)(c2ccccc2)C(=O)N1COP(=O)(O)O | -14.8% [at 35.3 µM, active compounds read high] | 
16 | CCCCCC(C)O (stereo not given) | -1.13% | 
17 | Cc1c(C(=O)c2c[nH]n(C)c2=O)ccc(S(C)(=O)=O)c1C1=NOCC1 | -1.08% [at 35.3 µM, active compounds read high] | 
18 | c1ccc2cnccc2c1 | 5.84% | 
19 | O=S(=O)(O)c1ccc2c(N=Nc3ccc(S(=O)(=O)O)c4ccccc34)c(O)c(S(=O)(=O)O)cc2c1 | 9.08% [at 6.97 µM, active compounds read high] | 
20 | CC(=O)CC(=O)Nc1ccc(C)cc1C | -4.17% | 

Row | SMILES | activity change | Potency
21 | OC[C@@H](O)C(O)[C@@H](O)CO (stereo not given in full) | -8.1% | 
22 | Nc1nnnn1-c1ccccc1 | -1.99% [at 35.3 µM, active compounds read high] | 
23 | CCC(C)OC(C)CC (stereo not given) | -1.44% | 
24 | CC(=O)C(C)O (stereo not given) | -2.54% | 
25 | CCCCOCCOC(=O)COc1ccc(Cl)cc1Cl | 2.97% | 
26 | Cc1c(N)cccc1Cl | -4.48% | 
27 | C=Cc1ccc(C(C)(C)C)cc1 | -5.03% | 
28 | CO[Si](CCCn1c(=O)n(CCC[Si](OC)(OC)OC)c(=O)n(CCC[Si](OC)(OC)OC)c1=O)(OC)OC | -10.4% [at 35.3 µM, active compounds read high] | 
29 | [O]=[Mo](=[O])=[O] | -37.6% [at 15.8 µM, active compounds read high] | 
30 | CC1CCc2c(N3CCC(O)CC3)c(F)cc3c(=O)c(C(=O)O)cn1c23 (stereo not given) | 7.57% [at 35.3 µM, active compounds read high] | 
31 | Cc1ccc(C)c([N+](=O)[O-])c1 | 1.72% | 
32 | O=C(O)c1cc2ccccc2nc1C(=O)O | -5.25% | 
33 | CC(=O)N[C@@H](CO)C(=O)N[C@@H](CC(=O)O)C(=O)N[C@@H](CCCCN)C(=O)N1CCC[C@H]1C(=O)O (Ac-SDKP-OH) | -5% [at 35.3 µM, active compounds read high] | 
34 | Cc1ncc([N+](=O)[O-])n1CC(C)O (stereo not given) | 0.71% [at 35.3 µM, active compounds read high] | 
35 | O=C[O][Al]([O]C=O)[O]C=O | -2.05% | 
36 | CN1CCOC(c2ccccc2)c2ccccc2C1 (stereo not given) | 15% [at 35.3 µM, active compounds read high] | 
37 | CCCc1ccc(O)cc1 | 15.2% | 
38 | CC(C)c1ccc(C=O)cc1 | 3% | 
39 | NCCOCCN | -2.08% | 
40 | COC(=O)c1cccc(Cl)c1 | 0.822% | 
